# Laboratory results published in PubChem BioAssay (Tox21).
# Records with an inconclusive call do not appear. Calls of active or inactive are those of the source. The call rests on the fitted dose curve; in most records, active means well fitted cell-killing curve with a large enough effect in the repeat runs; inconclusive means weak or mixed curves; inactive means flat fitted curve, though single readings scatter.
# Test: qHTS assay to identify small molecule antagonists of the estrogen related receptor (ERR) signaling pathway from Tox21 library - cell viability counter screen (AID 1224834); further: nearly all actives have a fitted effect of over 30% in size
# Conditions: ERR reporter cells viability, CellTiter-Fluor, 17.5 h; series mostly up to 92.4 µM; viability change, negative = cytotoxic: at the top concentration
# Source text: National Center for Advancing Translational Sciences [NCATS]
# NIH Chemical Genomics Center [NCGC]
# U.S. Environmental Protection Agency [EPA]
# National Institutes of Environmental Health Sciences [NIEHS]
# National Toxicology Program [NTP]
# U.S. Food and Drug Administration [FDA]
# Estrogen related receptors (ERRs), the first orphan nuclear receptors discovered, play an important role in the control of cellular energy metabolism. ERRs are required for high-energy production in response to the environmental challenges. ERR-alpha was also identified as an adverse marker for breast cancer progression; ERR-alpha-positive tumors have a poor prognosis. To screen and to identify environmental compounds that perturb the ERR signaling pathways could provide valuable information for potential therapeutic or preventive measures in the treatment of metabolic disease. To differentiate true ERR antagonists or agonist from cytotoxic substances, the assay is multiplexed with cell viability assay.
# Tox21 Assay Protocol Summary:
# The ERR cells were dispensed at 2,000 cells/5 ul/well in 1536-well white plates using a Multidrop dispenser. After the assay plates were incubated at a 37 C/5% CO2 incubator for 6 hours, 23 nL of compounds dissolved in DMSO, positive and negative controls or DMSO only was transferred to the assay plate by a pin tool. The plates were incubated at 37 C for 17.5 hours. 1 ul/well of CellTiter-Fluor reagent was added into the assay plates using a Flying Reagent Dispenser. After 30-minute incubation at 37 C/5% CO2, the fluorescence intensity in the plates was measured using a ViewLux plate reader.
# On the % scale 0 is the no-effect control and ±100 the full control effect; potency means the concentration at half of the fitted maximal effect.
Structure (SMILES),"viability change, negative = cytotoxic",Potency
CC(C)NCC(O)c1ccc(N)c(C#N)c1 (stereo not given),2.38% [at 42.5 µM] (inactive),–
CCC1(c2ccccc2)C(=O)NC(=O)NC1=O,-0.246% (inactive),–
CCC(Cl)[N+](=O)[O-] (stereo not given),1.18% (inactive),–
CC(C)CC(N(C)C)C1(c2ccc(Cl)cc2)CCC1 (stereo not given),4.76% [at 42.5 µM] (inactive),–
O=C(CCN1CC1)OCC(CO)(COC(=O)CCN1CC1)COC(=O)CCN1CC1,3.33% (inactive),–
CCCCOC(=O)c1ccccc1C(=O)O,1.5% (inactive),–
CCCCCCI,3.52% (inactive),–
CCOC(=O)CP(=O)(OCC)OCC,1.46% (inactive),–
O=[N+]([O-])c1ccc(CBr)cc1,-1.93% (inactive),–
Cc1cccc(C#N)c1,1.51% (inactive),–
ClC(Cl)(Cl)C(Cl)(Cl)Cl,0.238% (inactive),–
CCCCOP(=O)(O)OCCCC,5.61% (inactive),–
CCNc1nc(NC(C)C)nc(OC)n1,2.21% (inactive),–
C#CCN1C(=O)COc2cc(F)c(N3C(=O)C4=C(CCCC4)C3=O)cc21,-6.1% (inactive),–
O=C(N[C@H]1CN2CCC1CC2)c1cc2ccoc2cn1,1.34% (inactive),–
C=C(C)CN(CC)c1c([N+](=O)[O-])cc(C(F)(F)F)cc1[N+](=O)[O-],3.62% (inactive),–
CC1(C)COP(Oc2ccccc2)OC1,-0.424% (inactive),–
Cc1ncsc1CCCl,4.84% [at 42.5 µM] (inactive),–
CC1CCCCC1NC(=O)Nc1ccccc1 (stereo not given),-2.2% (inactive),–
N#CCBr,2.58% (inactive),–

Structure (SMILES),"viability change, negative = cytotoxic",Potency
O=[N+]([O-])c1cccc2c([N+](=O)[O-])cccc12,–,61.4 µM (active)
C[N+](=O)[O-],-0.752% (inactive),–
O=[N+]([O-])c1cccc(O)c1,-0.953% (inactive),–
CCN(CC)CCOC(=O)C(C)(c1ccccc1)c1ccccc1,-0.452% [at 42.5 µM] (inactive),–
CCC(=O)C(CCN(C)C)(c1ccccc1)c1ccccc1,-5.64% [at 42.5 µM] (inactive),–
N#CC(Cl)(Cl)Cl,-0.972% (inactive),–
CCCCN(CCCCO)N=O,0.923% (inactive),–
CCOC(=O)N(C)C(=O)CSP(=S)(OCC)OCC,1.41% (inactive),–
O=[N+]([O-])c1ccc2c3c(cccc13)CC2,-7.07% (inactive),–
N#CCCC#N,10.3% (inactive),–
NC(=S)C(N)=S,-0.225% (inactive),–
CCOP(=S)(OCC)Oc1cc(-c2ccccc2)on1,-0.056% (inactive),–
CCc1cc2c(s1)-n1c(C)nnc1CN=C2c1ccccc1Cl,-5.62% [at 42.5 µM] (inactive),–
COc1cc(OC)nc(Sc2cccc(Cl)c2C(=O)O)n1,0.254% (inactive),–
CCOP(=O)(N=C1SCCS1)OCC,2.73% (inactive),–
N#Cc1ccncc1,5.29% (inactive),–
CCCCc1c(C)nc(NCC)[nH]c1=O,-0.079% (inactive),–
CC1=C(C(=O)O)N2C(=O)[C@@H](N)[C@H]2SC1,3.67% [at 19 µM] (inactive),–
CC(=O)Nc1cc([As](=O)(O)O)ccc1O,-0.638% [at 42.5 µM] (inactive),–
CN1CCN(C(=O)O[C@H]2c3nccnc3C(=O)N2c2ccc(Cl)cn2)CC1,-1.91% [at 42.5 µM] (inactive),–
